Reference: PubChem BioAssay AID1745845 (National Center for Advancing Translational Sciences (NCATS), 2022)
Screen size: about 360,000 compounds; about 2,600 (0.72%) were called active. Inconclusive results (about 5%) are left out. This excerpt belongs to a sample that is enriched for actives. A number with no mark means an inactive call. Calls follow the shape of the dose curve; as a rule, active = well fitted inhibition curve with a large enough effect; inconclusive = small, poorly fitted or top-dose-only effect; inactive = no such curve, though single readings can be large or run the other way.

Experiment: Primary qHTS for Inhibitors of ATXN expression; also: nearly all actives have a fitted effect of over 55% in size
Details: HEK-293 ATXN2-luciferase reporter, luminescence, 24 h; series mostly up to 57 µM; activity change, negative = inhibition: at the top concentration
Procedure, shortened: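 ATXN2-luciferase reporter cells (luciferase flanked by upstream and downstream ATXN2 gene portions) were treated 24 h at 37 °C with compounds at up to 57 uM. SteadyGlo luminescence gave expression; GF-AFC fluorescence gave viability.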
% is scaled to controls: 0 for no effect and ±100 for the full control effect; potency is read from the fitted curve at half-maximal effect.

| SMILES | activity change, negative = inhibition | Potency |
| --- | --- | --- |
| Cc1ccc(-n2ncc3c(=O)n(Cc4cccc(C(F)(F)F)c4)cnc32)cc1C | 9.19% | – |
| Cn1c(=O)c(C(=O)O)nn(-c2ccccc2)c1=O | 13.3% | – |
| CN(C)C(=O)c1cccc(-c2cnc3sc(NCc4ccc5c(c4)OCO5)nn23)c1 | -19% | – |
| COc1cc(/C=C/C(N)=O)cc(OC)c1OC | 17.2% | – |
| Cc1cc(N/N=C\c2ccc(Br)cc2)nc(-n2nc(C)cc2C)n1 | – | 10 µM (active) |
| COc1ccc(Sc2ccc(NC(=O)c3cccc(Cl)c3)cc2C#N)cc1 | -0.357% | – |
| Cc1nn(-c2ccc(F)cc2)c(-n2cccc2)c1C(=O)N1CCN(c2ccccc2)CC1 | -12.5% | – |
| CO/N=C(/C(=O)N[C@@H]1C(=O)N2C(C(=O)O)=C(Cn3nnc(C)n3)CS[C@H]12)c1csc(N)n1 | 2.99% | – |
| CCc1ccc(NC(=O)c2sc3nc4c(cc3c2N)CN(CC)CC4)cc1 | -30% | – |
| CC(C)CCNC(=O)CSc1nc2ccccc2nc1Cc1ccc(Cl)cc1 | 8.32% | – |
| COc1ccc2cc1Oc1ccc(cc1)C[C@H]1c3cc(c(OC)cc3CCN1C)Oc1c(O)c(OC)cc3c1[C@H](C2)N(C)CC3 | – | 25.1 µM (active) |
| N#Cc1ccccc1NC(=O)COc1c(Br)cc(Br)c2cccnc12 | -35.6% | – |
| O=C(Nc1cccc(-c2cccc(Cl)c2)c1)C1CCN(C2CCC2)CC1 | – | 28.2 µM (active) |
| CC(OC(=O)c1ccc(Cl)cc1O)C(=O)NCCC1=CCCCC1 (stereo not drawn) | 5.4% | – |
| COc1ccc(CC(N)c2csc(NC(=O)Cc3ccccc3)n2)cc1 (stereo not drawn) | 0% | – |
| CCCCCc1c(-c2ccc(OC)c(OC)c2)ncn1CCc1ccccc1OC | -19.7% | – |
| CSc1ccccc1NC(=O)CCS(=O)(=O)c1nc(-c2cccs2)cc(C(F)(F)F)n1 | 11.6% | – |
| CN1CCC[C@@H]1CCO[C@](C)(c1ccccc1)c1ccc(Cl)cc1 | – | 25.1 µM (active) |
| CC=CC[C@@H](C)C(=O)[C@H]1C(=O)N[C@@H](C(C)C)C(=O)N(C)CC(=O)N(C)[C@@H](CC(C)C)C(=O)N[C@@H](C(C)C)C(=O)N(C)[C@@H](CC(C)C)C(=O)N[C@@H](C)C(=O)N[C@H](C)C(=O)N(C)[C@@H](CC(C)C)C(=O)N(C)[C@@H](CC(C)C)C(=O)N(C)[C@@H](C(C)C)C(=O)N1C | 23% | – |
| Cc1ccc(C)c(N2CCN(C(=O)CN3C(=O)COc4ccc(S(=O)(=O)N5CCCCCC5)cc43)CC2)c1 | 7.39% | – |
| Cc1cc(O)ccc1-c1cc(C(=O)NCc2cc(C(F)(F)F)cc(C(F)(F)F)c2)[nH]n1 | -9.72% | – |
| CCc1ccc(Nc2nn3c(=O)c4cc5c(cc4nc3s2)OCO5)cc1 | 8.02% | – |

| SMILES | activity change, negative = inhibition | Potency |
| --- | --- | --- |
| Cc1nc2ccccc2nc(C)c1=NOCc1ccc(Cl)cc1Cl | -23.9% | – |
| COC(=O)c1nc(NC(=O)c2ccccc2)n[nH]1 | -7.98% | – |
| Cc1oc2ccc(O)c(CN3CCCCC3)c2c1C(=O)Nc1cccc(C(F)(F)F)c1 | – | 28.2 µM (active) |
| O=C(CSc1oc(-c2ccco2)nc1S(=O)(=O)c1ccc(Cl)cc1)c1ccccc1 | -10.6% | – |
| CC(C(C)N1CC(=O)NC(=O)C1)N1CC(=O)NC(=O)C1 (stereo not drawn) | -9.63% | – |
| CCC(=O)N(CCc1ccccc1)Cc1cc2cc(C)ccc2[nH]c1=O | 5.99% | – |
| O=C(CCC(=O)Nc1ccccc1)N/N=C/c1ccccc1F | 10.2% [at 11.3 µM] | – |
| COc1ccc(OC)c(CNC(=O)Cn2nc(C)c3c(C)n(-c4ccccc4)nc3c2=O)c1 | -14.1% | – |
| CC(C)OC(=O)c1ccc(NCc2cc(O)ccc2O)cc1Cl | – | 17.8 µM (active) |
| CCc1nc2c(OCCC3CCCCC3)cccn2c1N(C)C(=O)c1ccco1 | 0% | – |
| O=c1oc2ccccc2cc1-c1cn(-c2ccccc2)c(=S)[nH]1 | – | 8.91 µM (active) |
| CCOc1ccc(CNCCSc2nnnn2C)cc1 | 8.83% | – |
| CCCC(O)(CCC)C(=O)NN(C(=O)CCl)c1cccc(C)c1 | – | 21.2 µM (active) |
| CCCNC(=O)CCC(=O)N1Cc2ccccc2Oc2ncccc21 | -2.06% | – |
| CC1CCCCC1NC(=O)/C(C#N)=C/C=C/c1ccccc1[N+](=O)[O-] (stereo not drawn) | – | 3.16 µM (active) |
| CN[C@@H]1[C@@H](O)[C@@H](O[C@@H]2[C@H](O)[C@H](O[C@H]3OC(CN)=CC[C@H]3N)[C@@H](N)C[C@H]2N)OCC1(C)O (stereo partly drawn) | 12.2% | – |
| CCC(=O)N1CCc2cc(Br)cc(S(=O)(=O)CCC(=O)NCc3ccccc3OC)c21 | -9.55% | – |
| CC1CCCCN1S(=O)(=O)c1ccc(F)c(C(=O)Nc2ccccc2C(F)(F)F)c1 (stereo not drawn) | 5.86% | – |
| COc1ccc(C(C#N)=C2C=CC(=NO)c3ccccc32)cc1 | 34% | – |
| CC(C)(C)NC(=O)NC(=O)COC(=O)Cc1ccc(Cl)cc1Cl | -25.1% | – |
| O=C1Nc2ccccc2NC(c2ccc3c(c2)OCO3)=C1N(Cc1ccc(F)cc1)C(=O)c1ccco1 | -10.1% | – |
| CC(=O)Nc1cccc(-c2ccnc3c2CC(C)(C(=O)NCc2ccco2)O3)c1 (stereo not drawn) | 0.0835% | – |

| SMILES | activity change, negative = inhibition | Potency |
| --- | --- | --- |
| Oc1ccc2ccccc2c1N=Nc1nccs1 | – | 3.55 µM (active) |
| Cc1ccc(-c2ncc(Cl)cc2-c2ccc(S(C)(=O)=O)cc2)cn1 | 10.3% | – |
| COC(=O)[C@@]1(Sc2ccc(C)cc2)CC(=O)N(c2cccc(SC)c2)[C@@H]1c1ccccc1 | -25.3% | – |
| CCOc1ccc(NS(=O)(=O)c2ccc(N)cc2)nn1 | 8.26% | – |
| Cc1cc2ccccc2n1CCNC(=O)c1ccc(F)cc1 | 5.13% | – |
| COc1cc(OC)c(NC(=O)c2cnc(N3CCCC3)nc2C)cc1Cl | 1.88% | – |
| CCOc1ccc(Nc2oc(/C=C/c3ccc(F)cc3)nc2C#N)cc1 | -1.28% | – |
| CSCCC(c1nnnn1Cc1ccccc1)N1CCN(C/C=C/c2ccccc2)CC1 (stereo not drawn) | -23.7% | – |
| CCc1nc2c(OCc3cccc(OC)c3)cccn2c1N(C)C(=O)C(C)C | 5.52% | – |
| COc1ccc(CNc2nc(-c3ccccc3)nn2C(=O)c2ccccc2OC)cc1 | 11.6% | – |
| COc1ccc(C(=O)Nc2nc(-c3ccc(S(=O)(=O)N4CCOCC4)cc3)cs2)cc1 | – | 25.1 µM (active) |
| COc1cc2c(cc1OC)CN(CC(=O)Nc1ccc(F)cc1)CC2 | -13.5% | – |
| CN(Cc1ccc(F)cc1)C(=O)CN1C(=O)c2ccccc2S1(=O)=O | 20.2% | – |
| NN=C(NN=Cc1ccccc1)c1ccccc1 | 59.1% | – |
| CC(C)(C)c1ccc(Oc2ccc(N)cc2)cc1 | – | 2.82 µM (active) |
| CN(C)CCN(C(=O)C1CCCCC1)c1nc2cc3c(cc2s1)OCO3 | -25.9% | – |
| CC(O)CNCCOc1cccc(Oc2ccccc2)c1 (stereo not drawn) | -14.2% | – |
| C=C1CCC2[C@](C)(CO)C(O)CC[C@]2(C)C1CC=C1C(=O)OCC1O (stereo partly drawn) | -0.087% [at 116 µM] | – |
| O=C1c2c(O)cccc2[C@@H]([C@@H]2O[C@H](CO)[C@@H](O)[C@H](O)[C@H]2O)c2cc(CO)cc(O)c21 | 10.2% | – |
| CCC(=O)Nc1c(C(=O)N2CCN(c3ccc(F)cc3)CC2)oc2ccccc12 | 2.94% | – |
| CC(C)CC(=O)NCC(c1ccc2c(c1)OCO2)N1CCN(c2ccc(F)cc2)CC1 (stereo not drawn) | -12.6% | – |
| CCc1ccc(C=C2SC(=S)NC2=O)cc1 | 46.5% | – |

| SMILES | activity change, negative = inhibition | Potency |
| --- | --- | --- |
| COc1cc(NC(=O)c2[nH]cnc2C(N)=O)cc(C(=O)Nc2cccc(C(F)(F)F)c2)c1 | – | 10 µM (active) |
| CC(C)Oc1ccc(CN2CCC(n3nccc3NC(=O)c3cccnc3)CC2)cc1 | -14.9% | – |
| COc1ccc(OCC(O)CNCCNc2nccc(C(F)(F)F)n2)cc1 (stereo not drawn) | -14.1% | – |
| CCOC(=O)C1CCN(c2csc3ccc(C)cc3c2=O)CC1 | 18.8% | – |
| CCN(CCCNC(=O)CSc1cc(=O)n(C)c2cc(Cl)ccc12)c1cccc(C)c1 | 0.149% | – |
| c1cncc(CN2CCC(n3ncc4c(N5CCOCC5)nc(-c5ccc6[nH]ccc6c5)nc43)CC2)c1 | – | 21.7 µM (active) |
| CSc1ncnc2c1ncn2CCCNCC1CCCCC1 | -12.5% | – |
| COc1ccccc1CNC(=O)C(=O)NCC(c1cccs1)S(=O)(=O)c1cccs1 (stereo not drawn) | 1.31% | – |
| O=C(NC(c1ccc(Cl)cc1)c1cnccn1)C1CCN(Cc2ccc(Cl)cc2)CC1 (stereo not drawn) | -9.15% | – |
| CCc1nc2c(cnn2-c2ccc(C)cc2)c(=O)n1-c1ccc(C)cc1 | 8.05% | – |
| CCOC(=O)N1CCN([N+]([O-])=NOc2ccc([N+](=O)[O-])cc2[N+](=O)[O-])CC1 | 16.8% | – |
| C=CCC[C@@H](CCCCC)OC(=O)/C=C/[C@@H](O)[C@H](O)C[C@H](O)CC=C | -13.5% | – |
| Cc1ccc2[nH]c(=O)c(CN(CC3COCCO3)C(=O)Nc3ccccc3C)cc2c1 (stereo not drawn) | -15.9% | – |
| Cc1cc(C(=O)COC(=O)CCCN2C(=O)c3ccccc3C2=O)c(C)n1C | 10.3% | – |
| CCOC(=O)C/C(C)=N\Nc1ccc([N+](=O)[O-])cc1[N+](=O)[O-] | 0% | – |
| CO[C@H]1C[C@@H]2CC[C@@H](C)[C@@](O)(O2)C(=O)C(=O)N2CCCC[C@@H]2C(=O)O[C@H]([C@@H](C)C[C@@H]2CC[C@H](O)[C@H](OC)C2)CC(=O)[C@H](C)C=C(C)[C@@H](O)[C@@H](OC)C(=O)[C@H](C)C[C@H](C)C=CC=CC=C1C | 0.805% | – |
| CCCCCCCCn1c2c(c(=N)c3c1CCC3)CCCC2 | – | 0.891 µM (active) |
| OC(c1ccccc1)(c1ccccc1)C1CCN(CCCOc2ccccc2)CC1 | 0% | – |
| COc1ccc(-c2nnc(SCC(=O)Nc3ccccc3C)o2)cc1OC | 8.7% | – |
| Cc1cccc(C(=O)NCCc2nc3ccccc3n2Cc2ccccc2Cl)c1 | -3.57% | – |
| COc1ccccc1OCCCn1c(-c2ccc(Cl)cc2)nc2ccccc2c1=O | 9.93% | – |
| CC(C)C[C@H]1CNC(=S)N1C[C@H]1CCCN1C[C@H](Cc1ccc(O)cc1)N1C[C@H](Cc2ccc(O)cc2)N(CC2CCCCC2)C1=S | – | 28.2 µM (active) |
